A short description of assay [1]: P-glycoprotein substrates identified in KB-8-5-11 adenocarcinoma cell line, qHTS therapeutic library screen (AID 1346987). Further: nearly all actives have a fitted effect of over 65% in size. The gist of the method:
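KB-8-5-11: colchicine-selected sub-line of KB-3-1 over-expressing P-gp; assay medium lacked colchicine. 72 h drug exposure at 37 degree C, CellTiter-Glo.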
On the technique in general: Quantitative high-throughput screening tests each substance at several concentrations.

Assay [2] has as its system Zika virus NS2B-NS3 protease (linked construct). The experiment in a line: Primary screen NINDS Rhodamine qHTS for Zika virus inhibitors (AID 1347160). Further: nearly all actives have a fitted effect of over 55% in size. Further: potency means the concentration at half of the fitted maximal effect. The gist of the method:
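Kinetic fluorescence (Ex 480 nm, Em 540 nm) over 15 min with 1.5 microM Rhodamine110 peptide and 25 nM linked protease.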

In assay [3] the test system is Zika virus NS2B-NS3 protease (unlinked complex). Kind of assay: Primary screen GU Rhodamine qHTS for Zika virus inhibitors: Unlinked NS2B-NS3 protease assay (AID 1347159). Further: nearly all actives have a fitted effect of over 60% in size. Further: potency means the concentration at half of the fitted maximal effect. The gist of the method: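 A qHTS format was used, with compound concentrations ranging up to 114 microM. Each compound was preincubated with 25 nM NS2B-NS3 protease, and the substrate was then added at 1.5 microM. Curves were fitted with a 4-parameter Hill model.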

The test system is the same in assay [4]. Kind of assay: Confirmatory screen GU AMC qHTS for Zika virus inhibitors (AID 1347153).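 Further: enzyme at 25 nM with substrate at 10 µM below its Km of 18.3 µM; potency means the concentration at half of the fitted maximal effect; nearly all actives have a fitted effect of over 70% in size.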 The gist of the method: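 Fluorescence change (ex 340/em 450 nm) over 15 min, ~20% substrate conversion, normalized to no-inhibitor and no-enzyme controls, then Hill-fitted. Unlinked protease at 25 nM; AMC peptide 10 µM.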
Assay [5] is described as follows: Confirmatory screen GU Rhodamine qHTS for Zika virus inhibitors qHTS (AID 1347157). Further: nearly all actives have a fitted effect of over 70% in size. Further: potency means the concentration at half of the fitted maximal effect. The gist of the method: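 Noncovalent NS2B hydrophilic domain/NS3 protease complex (25 nM final) in 10 mM Tris-HCl pH 8.0, 0.01% Tween 20, preincubated 15 min with compounds (up to 114 microM), then 1.5 microM Rhodamine110 substrate. Fluorescence change over 15 min fitted to 4-parameter Hill.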

Assay [6] is described as follows: Confirmatory screen NINDS Rhodamine qHTS for Zika virus inhibitors (AID 1347161). Further: nearly all actives have a fitted effect of over 60% in size. Further: potency means the concentration at half of the fitted maximal effect. The gist of the method:
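In 10 mM Tris-HCl pH 8.0 containing 0.01% Tween 20, linked NS2B-NS3 protease (25 nM final) is exposed to test compounds for 15 min. Cleavage of 1.5 microM Rhodamine110 substrate is tracked by fluorescence over 15 min.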

Assay [7] can be described thus: Vero cells viability qHTS for Zika virus inhibitors (AID 1347167). The gist of the method:
(§1)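 Cells seeded at 2.5 x 10^5 cells/mL in DMEM with 4% FBS and attached overnight at 37 degrees C, then exposed to compound for 24 to 48 hours. Viability read as ATP content by CellTiter Glo luminescence.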

A short description of assay [8]: HepG2 cells viability qHTS for Zika virus inhibitors (AID 1347168). Put shortly:
as §1

For assay [9], the system named is Zika virus NS2B-NS3 protease (linked construct). Kind of assay: Confirmatory screen NINDS AMC qHTS for Zika virus inhibitors (AID 1347152). Further: potency means the concentration at half of the fitted maximal effect; nearly all actives have a fitted effect of over 70% in size. Put shortly:
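Purified NS2B-NS3 protease with NS2B hydrophilic domain linked to NS3 protease domain by flexible linker, 1 nM final in 10 mM Tris-HCl pH 8.0, 0.01% Tween 20. Compounds preincubated 15 min, room temperature; Bz-Nle-KRR-AMC 10 microM (Km 18.3 µM); 15-min fluorescence change, 4-parameter Hill fit.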

Assay [10] can be described thus: ZIKV-mCherry secondary qHTS for Zika virus inhibitors (AID 1347158). Further: potency means the concentration at half of the fitted maximal effect. Put shortly: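 Vero cells, 5,000/well, plated overnight at 37 °C, then compound added and infected with recombinant ZIKV-mCherry at MOI 1 for 48-72 h. PFA-fixed, Hoechst nuclear stain, high-content imaging; cells with mCherry intensity above 450 RFU scored infected, reported as percent infection.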

The subject of assay [11] is Zika virus NS2B-NS3 protease (linked). Kind of assay: 384 well plate NINDS AMC confirmatory qHTS for Zika virus inhibitors (AID 1347163). Further: potency means the concentration at half of the fitted maximal effect; nearly all actives have a fitted effect of over 50% in size. Put shortly: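 Linked protease 5/30/60 nM final; cpds up to 1 mM final, ~15 min preinc. Substrate Ac-VKTGKR-AMC 30 microM final. RT, dark, 25 min; FI ex 355/em 460; normalized to no-enzyme/no-inhibitor ctrls.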

Results filed as inconclusive are left out. The source made the active and inactive calls. The call rests on the fitted dose curve; in most records, active means well fitted curve in the direction sought with a large enough effect; inconclusive means small, poorly fitted or top-dose-only effect, or another doubt; inactive means no such curve, though single readings can be large; an effect the other way counts as inactive or inconclusive.

25 compounds from PubChem BioAssay (NCATS) can be followed below.

For `C=C(C)C1Cc2c(ccc3c2OCC(c2ccc(O)cc2O)C3)O1` (centres undefined), the Potency result in [1] and in [2] was “inactive” in each case.
For the compound `C/C=C/C=C/C1=C2C(=O)C3(C)C4C(C(=O)CC(O)/C=C/C)=C(O1)C1(C)C2C2(C)OC1(O)C4(C)OC23O` (centres undefined), the Potency result in assay [1] and in assay [2] was “inactive” in each case.
As for `CCC1OC(=O)C(C)CC(C)C(=O)/C(C)=C/C(C)C(=O)/C=C/C1(C)O` (centres undefined), the Potency entry in assay [1] and in assay [2] was “inactive” each time.
Consider `CC(=O)O[C@@H]1C=C2[C@H](CC[C@@]3(C)[C@@]2(O)CC[C@H]2Cc4c([nH]c5ccccc45)[C@@]23C)O[C@@H]1C(C)(C)O`, for which the Potency entry in [1] and in assay [2] was “inactive” in each case.
`C=C(C)[C@H]1CC[C@]2(C(=O)O)CC[C@]3(C)C(CCC4[C@@]5(C)CCC(=O)C(C)(C)C5CC[C@]43C)C12` (some centres undefined): the Potency in assay [3] was 7.08 µM (active).
For the compound `COC(=O)c1ccccc1O[C@@H]1O[C@H](CO[C@@H]2OC[C@@H](O)[C@H](O)[C@H]2O)[C@@H](O)[C@H](O)[C@H]1O`, the Potency result in [1] and in [2] was “inactive” in each case.
For the compound `O=C(O)CC1CCC(c2ccc(-c3ccc(Nc4ccc(C(F)(F)F)nc4)cn3)cc2)CC1` (centres undefined), the Potency in [4] was 44.1 µM (active); in assay [5], 4.41 µM (active); in assay [3] it was 6.31 µM (active); in assay [2] it was 10 µM (active); in assay [6] it was 4.41 µM (active). For the same compound, the outcome in [7] and in assay [8] was inactive.
Take `CC1CC(=O)[C@]2(O)C(C(=O)OCCc3ccc(O)c(O)c3)=CO[C@@H](O[C@@H]3O[C@H](CO)[C@@H](O)[C@H](O)[C@H]3O)[C@H]12` (some centres undefined): the Potency entry in [1] and in assay [2] was “inactive” throughout.
Consider `CCC(C)C(C(=O)O)N1Cc2c(OCC=C(C)C)c(C)c(OC)c(C(=O)O)c2C1=O` (centres undefined), for which the Potency result in assay [1] and in assay [2] was “inactive” each time.
As for `O=C(O)CCc1cccc(O)c1O[C@@H]1O[C@H](CO)[C@@H](O)[C@H](O)[C@H]1O`, the Potency entry in assay [1] and in assay [2] was “inactive” each time.
With `CC[C@H](NC(=O)c1c(O)c(-c2ccccc2)nc2ccccc12)c1ccccc1`, the Potency entry in [1] and in assay [2] was “inactive” throughout.
For `Fc1ccc(-c2c3cccc(C(F)(F)F)c3nn2Cc2ccc(F)cc2Cl)cc1`, the Potency result in assay [3] and in assay [2] was “inactive” throughout.
As for `C=C(COC(=O)CC(C)C)C1Cc2cc(C(C)=O)ccc2O1` (centres undefined), the Potency entry in assay [1] and in assay [2] was “inactive” each time.
`C[C@]1(OC(=O)/C=C/c2ccc(O)cc2)C[C@@H](O)[C@]2(O)C=CO[C@@H](O[C@@H]3O[C@H](CO)[C@@H](O)[C@H](O)[C@H]3O)C12` (some centres undefined): the Potency entry in assay [1] and in assay [2] was “inactive” throughout.
As to `COc1cnc(-c2ccc(Cn3c(CC(C)(C)C(=O)O)c(SC(C)(C)C)c4cc(OC[C@@H]5Cc6ccccc6N5C(C)=O)ccc43)cc2)nc1`, the Potency was 12.2 µM (active) in assay [9]; 1.53 µM (active) in assay [5]; 10 µM (active) in assay [10]; 3.98 µM (active) in [3]; 3.16 µM (active) in assay [2]; 2.43 µM (active) in assay [6]. In addition, the Potency in assay [11] is 0.631 µM (active). Moreover, the result in assay [7] and in [8] was inactive.
Take `OC[C@H]1O[C@@H](OCCc2ccccc2)[C@H](O)[C@@H](O)[C@@H]1O`: the Potency entry in assay [1] and in assay [2] was “inactive” in each case.
Take `CCNC(=O)C1CC(F)(c2ccc(CN3CCCC3)c(F)c2)C1` (centres undefined): the Potency result in [1] and in assay [2] was “inactive” in each case.
As for `C=C1CCC2C(C)(C)CC(O)CC2(C)C1CCC(C)CC(=O)O` (centres undefined), the Potency in assay [3] is 11.2 µM (active).
On the same count and under the same terms, with `O=C(OCC(O)CO[C@@H]1O[C@H](C(=O)O)[C@@H](O)[C@H](O)[C@H]1O)c1ccccc1` (some centres undefined) the entry was “inactive”.
As to `CC[C@@H](C)[C@H](N)C(=O)N1Cc2ccccc2C1`, the Potency entry in [3] and in assay [2] was “inactive” throughout.
With `CC1CCC2C(C)(C)C(O)C(O)CC2(C)C12Cc1c(O)cc(CO)c(C=O)c1O2` (centres undefined), the Potency entry in [1] and in assay [2] was “inactive” throughout.
As to `O=C(O)c1cccc(CN2C(=O)/C(=C(\c3ccccc3)c3ccc(Cl)cc3)c3ccccc32)c1`, the Potency in assay [3] is 1.41 µM (active).
For `Cn1cc(-c2c[nH]c3ncnc(N4CCOCC4)c23)cn1`, the Potency entry in assay [5], in [3] and in assay [6] was “inactive” throughout.
As to `CC12CC(c3ccoc3)OC(=O)C1CCC1(C)C2CCC(O)C1(C)O` (centres undefined), the Potency result in assay [1] and in assay [2] was “inactive” in each case.
Take `CC[C@@H]1[C@H]2CCCCN3C(=O)C[C@H]([C@@H]4[C@H]1OC(=O)[C@H]4C)[C@@H]23`: the Potency result in assay [1] and in assay [2] was “inactive” in each case.
